Test systems include SK-MEL-2 melanoma; EKVX NSCLC; SN12C renal; UO-31 renal; TK-10 renal; ACHN renal; CAKI-1 renal; A498 renal; CCRF-CEM leukemia; MOLT-4 leukemia; SR leukemia; RPMI-8226 leukemia; OVCAR-8 ovarian; OVCAR-5 ovarian; OVCAR-4 ovarian; SK-OV-3 ovarian; IGROV1 ovarian; OVCAR-3 ovarian; HS 578T breast; NCI/ADR-RES ovarian.
Common to all, as to test: NCI-60 one-dose screen, 48 h (100 = growth as untreated, 0 = no growth, -100 = all killed)
Holding throughout (conditions): 10 µM unless noted

The panel holds about 83,000 compounds, 20% with a hit somewhere; the sample as a whole holds those more often.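 Plates (96-well) were seeded with cells, treated with compound at one concentration, and incubated for 48 hours before percent growth was determined.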 Unmarked numbers belong to inactive results. Activity calls are given as the source filed them. How the source made its calls: active means growth percent below 10; inactive means the rest.

For `O=C(CCl)Nc1cc(O)c2c(c1)C(=O)c1cccc(O)c1C2=O`, the growth with SK-MEL-2 melanoma was -49.4% (active); in the experiment with EKVX NSCLC, 5% (active); with SN12C renal, -43.1% (active); with UO-31 renal, -87% (active); in the experiment with TK-10 renal, -87.3% (active); with ACHN renal it was -91.2% (active). Also, the growth is -94% (active) in the experiment with CAKI-1 renal; -0.734% (active) in the experiment on A498 renal; -45% (active) with CCRF-CEM leukemia; -56.3% (active) in the experiment on MOLT-4 leukemia; -35.5% (active) with SR leukemia; -53.8% (active) in the experiment on RPMI-8226 leukemia. Moreover, the growth is -49.5% (active) in the experiment on OVCAR-8 ovarian; -40% (active) in the experiment on OVCAR-5 ovarian; -1.37% (active) in the experiment with OVCAR-4 ovarian; 17.1% with SK-OV-3 ovarian; -55.6% (active) with IGROV1 ovarian; -100% (active) in the experiment with OVCAR-3 ovarian. For the same molecule, the growth in the experiment on HS 578T breast was 11.4%; with NCI/ADR-RES ovarian, 19.1%.

In the case of `O=C1/C(=C/c2cc(F)cc(F)c2)Cc2cc(F)cc(F)c21`, the growth was 93.7% in the experiment on SK-MEL-2 melanoma; 88% in the experiment on EKVX NSCLC; 106% with SN12C renal; 70.9% with UO-31 renal; 102% with TK-10 renal; 92.7% in the experiment on ACHN renal. Moreover, the growth was 77.6% in the experiment on CAKI-1 renal; 90.2% in the experiment with A498 renal; 110% in the experiment with CCRF-CEM leukemia; 87.3% with MOLT-4 leukemia; 62.8% in the experiment on SR leukemia; 94.1% in the experiment with RPMI-8226 leukemia. Moreover, the growth is 111% in the experiment on OVCAR-8 ovarian; 96.6% with OVCAR-5 ovarian; 110% in the experiment on OVCAR-4 ovarian; 111% with SK-OV-3 ovarian; 93.2% in the experiment with IGROV1 ovarian; 94.9% with OVCAR-3 ovarian. Besides, the results for the growth with HS 578T breast and in the experiment with NCI/ADR-RES ovarian were 90.5% and 98.2%, respectively.

For the molecule `COc1cc(C2C(C#N)=C(N)Oc3cc4c(cc32)OCO4)cc2c1OCO2` (stereo not given), the growth in the experiment with SK-MEL-2 melanoma was 56.6%; in the experiment with EKVX NSCLC it was 55.7%; in the experiment on SN12C renal, 35.2%; in the experiment with UO-31 renal it was 46.3%; with TK-10 renal, 72.1%; in the experiment with ACHN renal, 35%. The growth in the experiment on CAKI-1 renal was 60.8%; in the experiment on A498 renal it was 8.65% (active); with CCRF-CEM leukemia it was 18.2%; in the experiment with MOLT-4 leukemia, 20.3%; in the experiment with SR leukemia it was 15.3%; with RPMI-8226 leukemia, 31.4%. Also, the growth was 35.1% with OVCAR-8 ovarian; 41.3% in the experiment with OVCAR-5 ovarian; 42.3% in the experiment on OVCAR-4 ovarian; -5.36% (active) in the experiment on SK-OV-3 ovarian; 33.3% in the experiment with IGROV1 ovarian; -39.7% (active) with OVCAR-3 ovarian. Besides, the growth in the experiment with HS 578T breast is 23%; with NCI/ADR-RES ovarian it was 11.2%.

`CCN(CC)Cc1cc(Nc2ccnc3ccc(OC)cc23)ccc1O`: the growth was 26.5% in the experiment with SK-MEL-2 melanoma; 67.1% with EKVX NSCLC; 56.6% in the experiment on SN12C renal; 2.04% (active) in the experiment on UO-31 renal; 49.6% with TK-10 renal; 35.1% in the experiment on ACHN renal. Further, the growth in the experiment on CAKI-1 renal is 45.4%; in the experiment on A498 renal, 45.6%; in the experiment on CCRF-CEM leukemia, 55.5%; in the experiment with MOLT-4 leukemia, 29.7%; in the experiment with SR leukemia, 7.65% (active); with RPMI-8226 leukemia, 48.5%. Moreover, the growth in the experiment on OVCAR-8 ovarian is 28.4%; in the experiment with OVCAR-5 ovarian it was 55%; with OVCAR-4 ovarian, 55.3%; with SK-OV-3 ovarian, 73.6%; in the experiment on IGROV1 ovarian, 23.8%; with OVCAR-3 ovarian it was 50.8%. Besides, the growth in the experiment on HS 578T breast is 77.2%; with NCI/ADR-RES ovarian it was 35.8%.

`CC(=O)O[C@@H]1CC2C(C)(C)CCCC2(C)C2=C1C(=O)C(C(C)C)=CC2=O` (stereo not given in full): the growth in the experiment with SK-MEL-2 melanoma is -47.9% (active); in the experiment with EKVX NSCLC, 10.8%; in the experiment on SN12C renal it was 7.47% (active); in the experiment with UO-31 renal it was -94.1% (active); in the experiment with TK-10 renal, 18.6%; with ACHN renal, -70.2% (active). Moreover, the growth in the experiment on CAKI-1 renal was -3.95% (active); with A498 renal, -63.3% (active); in the experiment with CCRF-CEM leukemia, 14%; in the experiment on MOLT-4 leukemia it was 9.69% (active); in the experiment on SR leukemia, -0.431% (active); in the experiment on RPMI-8226 leukemia it was 2.06% (active). In addition, the growth was -2.03% (active) with OVCAR-8 ovarian; -45.4% (active) with OVCAR-5 ovarian; 13.4% in the experiment with OVCAR-4 ovarian; 17.2% with SK-OV-3 ovarian; 7.5% (active) in the experiment with IGROV1 ovarian; 0.0354% (active) in the experiment with OVCAR-3 ovarian. Besides, the growth in the experiment with HS 578T breast is 9.38% (active); in the experiment on NCI/ADR-RES ovarian it was 15.9%.

In the case of `CCN(CC)C(=O)O/N=C(/C)c1ccccc1`, the growth is 102% in the experiment on SK-MEL-2 melanoma; 112% in the experiment with EKVX NSCLC; 100% with SN12C renal; 101% in the experiment on UO-31 renal; 87.2% in the experiment on TK-10 renal; 112% with ACHN renal. In addition, the growth is 115% in the experiment on CAKI-1 renal; 103% in the experiment on A498 renal; 100% in the experiment with CCRF-CEM leukemia; 109% in the experiment on MOLT-4 leukemia; 104% in the experiment on SR leukemia; 105% in the experiment on RPMI-8226 leukemia. The growth with OVCAR-8 ovarian was 93.3%; with OVCAR-5 ovarian, 103%; with OVCAR-4 ovarian, 80.7%; in the experiment with SK-OV-3 ovarian it was 111%; in the experiment on IGROV1 ovarian it was 126%; in the experiment with OVCAR-3 ovarian it was 109%. The growth is 123% in the experiment on HS 578T breast and 103% in the experiment with NCI/ADR-RES ovarian.

With `CC(C)OC1OC(OC(C)C)C(OC(C)C)OC1OC(C)C` (stereo not given), the growth is 95.1% in the experiment on SK-MEL-2 melanoma; 103% in the experiment on EKVX NSCLC; 94.6% with SN12C renal; 92.5% in the experiment on UO-31 renal; 102% with TK-10 renal; 95.1% with ACHN renal. Moreover, the growth with CAKI-1 renal is 93.9%; with A498 renal it was 101%; in the experiment on CCRF-CEM leukemia it was 93.4%; with MOLT-4 leukemia, 80.2%; with SR leukemia, 100%; with RPMI-8226 leukemia, 94.5%. Further, the growth was 94.4% in the experiment on OVCAR-8 ovarian; 102% with OVCAR-5 ovarian; 88.9% in the experiment on OVCAR-4 ovarian; 113% in the experiment with SK-OV-3 ovarian; 93.9% in the experiment on IGROV1 ovarian; 99.5% in the experiment with OVCAR-3 ovarian. For the same molecule, the growth in the experiment on HS 578T breast was 101%; in the experiment with NCI/ADR-RES ovarian, 105%.

As for `COc1cccc(C2C(C#N)=C(N)Oc3cc4c(cc32)OCO4)c1` (stereo not given), the growth in the experiment with SK-MEL-2 melanoma was 64.7%; in the experiment on EKVX NSCLC, 47.9%; with SN12C renal, 23.8%; in the experiment with UO-31 renal, 39.3%; in the experiment with TK-10 renal it was 80%; in the experiment on ACHN renal, 29.3%. Also, the growth was 52.4% in the experiment with CAKI-1 renal; 1.43% (active) in the experiment with A498 renal; 17.4% with CCRF-CEM leukemia; 19.4% with MOLT-4 leukemia; 17.8% in the experiment on SR leukemia; 23.8% with RPMI-8226 leukemia. In addition, the growth in the experiment on OVCAR-8 ovarian was 24.9%; in the experiment with OVCAR-5 ovarian, 31.1%; in the experiment on OVCAR-4 ovarian it was 40.5%; in the experiment on SK-OV-3 ovarian, 0.748% (active); in the experiment on IGROV1 ovarian, 21.6%; in the experiment on OVCAR-3 ovarian it was -38.6% (active). Moreover, the growth in the experiment on HS 578T breast is 27.8%; with NCI/ADR-RES ovarian, 5.77% (active).

For the origin of these results see PubChem BioAssay (NCI).
